A word on the inhibition: it is the relative decrease from the control value, in per cent.

Hit rate of the full screen: of about 370,000 compounds, about 4,800 (1.3%) were called active.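 Rule for the calls: active = inhibition above about 21% made by adding two undisclosed values (limit read from the data); inactive = the rest.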 The sample as a whole holds a higher share of actives than the screen did.

The assay deals with Protein arginine N-methyltransferase 1 (Homo sapiens) (UniProt Q99873). Nature of the assay: PRMT1 methyltransferase inhibitors, primary screen, biochemical, fluorescence polarization (AID 652257). To be noted: recombinant PRMT1, activity-based probe fluorescence polarization; at 2.79 µM; hits give high values. Background: In fluorescence polarisation assays a small probe gives low polarisation when free and higher when bound to something large.
Chain of Protein arginine N-methyltransferase 1 (Homo sapiens) (Q99873 whole entry, looked up): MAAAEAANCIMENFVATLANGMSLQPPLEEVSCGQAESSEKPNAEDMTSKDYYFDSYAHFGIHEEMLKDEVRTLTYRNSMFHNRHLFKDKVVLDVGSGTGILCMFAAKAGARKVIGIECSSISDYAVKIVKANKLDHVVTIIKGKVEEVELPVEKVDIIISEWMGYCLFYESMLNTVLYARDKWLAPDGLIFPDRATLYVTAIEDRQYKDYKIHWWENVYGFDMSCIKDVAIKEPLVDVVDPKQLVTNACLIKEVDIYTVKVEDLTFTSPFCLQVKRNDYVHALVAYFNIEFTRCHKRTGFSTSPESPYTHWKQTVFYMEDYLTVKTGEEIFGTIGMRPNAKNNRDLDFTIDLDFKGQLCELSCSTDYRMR
On to `CCC(c1ccc(NC(=O)OC(C)(C)C)cc1)c1cc(OC)cc(OC)c1` (stereo not drawn), for which the inhibition was 0.65% (inactive).
The figure for `Cc1sc2nc(SCC(=O)c3ccc(O)c(O)c3)n(Cc3ccco3)c(=O)c2c1C` is 25.1% (active); for `Cc1cc(NC(=O)C(C)SCC(=O)Nc2ccccc2N2CCCCC2)no1` (stereo not drawn) it is -2.38% (inactive).
The figure for `O=C(/C=C/c1cccc(C(F)(F)F)c1)N1CCN(c2ccccn2)CC1` is 3.3% (inactive); for `C=CCN(C(=O)[C@@H](CCCC)[C@@H](O)c1ccc(Cl)cc1)c1ccccc1` it is -0.47% (inactive).
Regarding `COC(CNC(=O)[C@H](Cc1ccccc1)NC1(C(=O)NC2CCCCC2)CCCCC1)OC`, the inhibition is -5.82% (inactive).
The figure for `COC(=O)c1cccnc1NC(=S)NC(C)C` is -1.9% (inactive); for `O=C(CCCCCN1C(=O)C2C3C=CC(C3)C2C1=O)Nc1ccccc1` (stereo not drawn) it is -2.78% (inactive).
For `CSc1nc(C)cc(SC(C(C)=O)C(=O)Nc2ccccc2)n1` (stereo not drawn) the value was 73.7% (active); for `CC(NC(=O)CSc1nc2c(cc1C#N)CN(C)CC2)c1ccccc1` (stereo not drawn), 37.7% (active).
`O=C(O)CCC(=O)N(Cc1ccccc1)Cc1ccccc1`: the inhibition is -4.57% (inactive).
Regarding `Oc1ccc(/C=C/c2c(F)cccc2F)c2cccnc12`, the inhibition was -1.47% (inactive).
In the case of `O=C(COC(=O)c1c(Cl)cccc1Cl)Nc1cccc(S(=O)(=O)NC2=NCCCCC2)c1`, the inhibition was -1.88% (inactive).
On to `NS(=O)(=O)c1cccc(NC(=O)COC(=O)/C=C/c2ccco2)c1`, for which the inhibition was 8.16% (inactive).
As to `Cc1cc(Cl)ccc1C(=O)C1CCCN(C(=O)c2nonc2C)C1` (stereo not drawn), the inhibition is -0.28% (inactive).
On to `Cc1ccc(N)cc1CN1CCN(c2ncc(Cc3ccccc3)cn2)CC1`, for which the inhibition is -1.39% (inactive).
The figure for `Cc1ccc(Cc2c(-c3ccc(C)cc3)nc3c4ccccc4ccn23)cc1` is -3.94% (inactive).
With `Cc1ccc(S(=O)(=O)CCC(=O)OCC(=O)N(C)C2CCS(=O)(=O)C2)cc1` (stereo not drawn), the inhibition is 1.31% (inactive).
Take `CCn1c(CSCc2c(Cl)cccc2Cl)n[nH]c1=S`: the inhibition is -0.4% (inactive).
For `Clc1ccc(-n2c(SC/C=C/c3ccccc3)nnc2-c2ccco2)cc1`, the inhibition is 2.59% (inactive).
As to `O=C1CCN(CCCc2ccccc2)CCN1CCO`, the inhibition was -6.27% (inactive).
The figure for `N#CC1(NC(=O)COC(=O)Cc2n[nH]c(=O)c3ccccc23)CCCCC1` is 1.07% (inactive).
With `O=C(Nc1ccc(F)c([N+](=O)[O-])c1)C1CCCO1` (stereo not drawn), the inhibition is -0.52% (inactive).
For `O=C(C(=O)N1CCN(c2ccccc2)CC1)c1ccc2c(c1)OCO2`, the inhibition was 0.48% (inactive).
For `CCOC(=O)c1ccc(N2C(=O)CC(N(C)Cc3ccccc3)C2=O)cc1` (stereo not drawn), the inhibition is 1.83% (inactive).
`O=C(OCC(O)C(O)COC(=O)c1ccccc1)c1ccccc1` (stereo not drawn): the inhibition is 1.36% (inactive).
`Cc1cc(C)c(S(=O)(=O)NN=C2c3ccccc3[C@H]3Cc4csc[n+]4[C@@H]23)c(C)c1`: the inhibition was 52.5% (active).
On to `COC(=O)[C@H](C(C)C)N1CCc2nnn(Cc3ccc(C)cc3)c2-c2ccccc2S1(=O)=O`, for which the inhibition was 0.49% (inactive).
Consider `O=C(CSc1nc2ccccc2n1Cc1ccccc1)NNC(=S)Nc1ccccc1`, for which the inhibition was 1.31% (inactive).
The figure for `C=CCOC/C=C/C#CCN(CC=C)Cc1ccc(OC)cc1OC` is -0.66% (inactive); for `CC(C)CNC(=O)COC(=O)/C=C/c1ccco1` it is 3.56% (inactive).
As to `COCCCNc1nc2c(-c3cccc(C)c3)nnn2c2ccc(Cl)cc12`, the inhibition is 1.2% (inactive).
For the molecule `COc1cccc(/C=C2\CC3(OC(C)=O)CCCN2C3)c1` (stereo not drawn), the inhibition was -1.33% (inactive).
In the case of `COc1cc(C2CC(=O)N3CN(Cc4ccccc4)CSC3=C2C#N)ccc1OCc1ccccc1` (stereo not drawn), the inhibition was 38.8% (active).
As for `CC(C)c1ccc(C2C(C#N)=C(N)Oc3c2oc(CO)cc3=O)cc1` (stereo not drawn), the inhibition was 2.64% (inactive).
As to `O=C(CSCc1ccc([N+](=O)[O-])cc1)NCCSCc1ccccc1`, the inhibition is -0.87% (inactive).
On to `CC(=O)NC1C(Oc2ccc(C=O)cc2)OC(COC(C)=O)C(OC(C)=O)C1OC(C)=O` (stereo not drawn), for which the inhibition was -2.72% (inactive).
On to `CCCC[C@H]1C2CC(OC(=O)NCc3ccccc3)C(C2)[C@H]2CCCCN21` (stereo partly drawn), for which the inhibition is 1.74% (inactive).
As to `O=C(CSc1nnc(-c2cccs2)n1Cc1ccco1)c1ccc2c(c1)OCO2`, the inhibition was 1.9% (inactive).
As to `COc1cc2c(=O)n(C)c3ccccc3c2cc1OC`, the inhibition is 0.5% (inactive).
As for `CC1CCN(C(=S)c2ccc(-c3ccc(Cl)cc3Cl)o2)CC1`, the inhibition was 31.8% (active).
Take `O=C(CSc1cccc[n+]1[O-])c1ccc(-c2ccccc2)cc1`: the inhibition is 39.5% (active).
`CC(C(=O)Nc1ccc(O)c(C(=O)O)c1)N1C(=O)/C(=C/c2cccs2)SC1=S` (stereo not drawn): the inhibition is 26.4% (active).
With `CCOC(=O)N1CCN(C(c2ccnc3ccccc23)c2nnnn2-c2c(C)cccc2C)CC1` (stereo not drawn), the inhibition is -3.34% (inactive).
With `O=C1Nc2ccccc2OC1CC(=O)N1CCCCCCC1` (stereo not drawn), the inhibition was 1.11% (inactive).
As for `COc1ccc(Cl)cc1C=CC=NNC(=O)c1ccncc1`, the inhibition was -0.1% (inactive).
Turning to `CCOc1ccc(Oc2c(Cl)cnn(-c3ccc(C)cc3)c2=O)cc1`, the inhibition was -1.68% (inactive).
With `Cc1ccc(Cn2cc(COC(=O)N(C)Cc3ccccc3)nn2)cc1`, the inhibition is 0.99% (inactive).
As to `Cc1ccc(-c2nn(-c3cccc(F)c3)cc2CNCCc2ccncc2)o1`, the inhibition was -2.78% (inactive).
With `O=C(Nc1ccc(S(=O)(=O)N2CCOCC2)cc1)c1ccc2ncsc2c1`, the inhibition was 22.4% (active).
The figure for `Cc1cccc(NC(=O)COC(=O)CCc2ccccc2)c1C` is -1.61% (inactive); for `CCCCCCCCNS(=O)(=O)/C=C/c1cc(C)ccc1CNC(=O)OC(C)(C)C` it is -0.82% (inactive).
As for `Cc1ccc(-n2c(N)c(C(=O)N3CCOCC3)sc2=S)c(C)c1`, the inhibition is 2.33% (inactive).
For `O=C(c1cc(-c2ccc(Cl)s2)nc2ccccc12)N1CCOCC1` the value was -5.47% (inactive); for `NS(=O)(=O)c1cc(C(=O)OCC(=O)NNC(=O)c2ccccc2)ccc1Cl`, -1.9% (inactive); for `CN(CCO)c1ccc(/C=N/Nc2nncc3ccccc23)cc1`, -2.83% (inactive).
For the molecule `C/C(=N/Nc1nc(-c2ccccc2)c(CC(=O)O)s1)c1ccccc1`, the inhibition was 23.7% (active).
Consider `COC(=O)c1ccccc1SC1CC(=O)N(c2cccc(C)c2)C1=O` (stereo not drawn), for which the inhibition is 57.3% (active).

(Values after PubChem BioAssay AID652257 (The Scripps Research Institute Molecular Screening Center, 2013).)
